# Assay outcomes: PubChem BioAssay, several laboratories
# CYP2C9 inh: blockers of cytochrome P450 2C9 activity – biochemical, luminescence, ADME assay, primary screen; P11712; CYP2C9 Supersomes, luciferin-H conversion; inhibition, % at 5 µM; actives 20% (n = 96,000); AID 777, 2007;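 active means blocking of liver enzyme CYP2C9 beyond about 50% at 5 µM, limit read from the data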
# Target sequence (P11712 whole entry, looked up): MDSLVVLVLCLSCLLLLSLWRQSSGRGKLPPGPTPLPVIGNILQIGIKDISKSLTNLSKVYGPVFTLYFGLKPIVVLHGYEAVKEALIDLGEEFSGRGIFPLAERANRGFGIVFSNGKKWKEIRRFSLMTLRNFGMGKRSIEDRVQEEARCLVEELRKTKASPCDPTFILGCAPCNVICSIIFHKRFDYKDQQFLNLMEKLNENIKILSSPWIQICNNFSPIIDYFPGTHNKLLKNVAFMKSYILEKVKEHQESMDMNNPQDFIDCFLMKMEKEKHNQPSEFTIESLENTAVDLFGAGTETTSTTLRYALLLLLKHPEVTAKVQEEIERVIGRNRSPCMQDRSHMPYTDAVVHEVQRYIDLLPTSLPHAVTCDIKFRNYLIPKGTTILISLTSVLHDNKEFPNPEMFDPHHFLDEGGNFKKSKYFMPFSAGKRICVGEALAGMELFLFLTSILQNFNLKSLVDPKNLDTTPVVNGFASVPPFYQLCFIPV
# CYP2C9 act: human CYP2C9 activators, primary screen, biochemical, luminescence. Cytochrome P450 2C9 (Homo sapiens), P11712. recombinant CYP2C9, luciferin-H conversion; stronger effect = higher value; factor 1 = untreated enzyme, 0 = blocked. activation factor at 5 µM. actives 1.4% (n = 96,000). AID 1024, 2008;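 active means activation factor of 2 or more for CYP2C9 at a 5 µM dose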;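 further: 0 = sulfaphenazole-blocked wells and 1 = vehicle-only wells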
# CYP2C19 inh: blockers of cytochrome P450 2C19 activity – biochemical, luminescence, ADME assay, primary screen. inhibition, % at 5 µM. actives 21% (n = 96,000). CYP2C19 Supersomes, luciferin-H EGE luminescence, 30 min;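 active means CYP2C19 inhibition above a set limit at 5 µM in the primary screen, cut at about 50% in these data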;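 further: plate controls were negative control wells for no effect and 2.5 mM tranylcypromine positive control for full effect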
# EphB4 antag: EphB4-ephrin-B2 interaction antagonists, primary screen, biochemical, TNYL-RAW peptide probe, fluorescence polarization; inhibition, % at 7 µM; Ephrin type-B receptor 4 (Homo sapiens), P54760; EphB4 LBD / TNYL-RAW-Alexa532 peptide; actives 0.15% (n = 97,000);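 active means inhibition above the screen-wide mean inhibition plus 3 SD, cut at about 15% in these data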;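 further: 0% = DMSO wells and 100% = excess unlabeled TNYL-RAW peptide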
# CYP2C19 activ: human CYP2C19 activators, primary screen, biochemical, luminescence. Cytochrome P450 2C19 (Homo sapiens), P33261. recombinant CYP2C19, luciferin-H EGE luminescence; stronger effect = higher value; 0 = fully inhibited enzyme, 1 = untreated enzyme. activation factor at 5 µM. 96,000 tested, under 10 active;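 active means activation factor of at least 2 at 5 µM in the primary screen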;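 further: 0 = wells with 2.5 mM tranylcypromine and 1 = vehicle-only wells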
# * marks the source's active call; other numbers are inactive results; · = no result given. Hits are enriched below; roughly 27% of the tested compounds scored in any of these assays.
SMILES,CYP2C9 inh,CYP2C9 act,CYP2C19 inh,EphB4 antag,CYP2C19 activ
CN(c1cccc(NC(=O)CN(c2ccc(C34CC5CC(CC(C5)C3)C4)cc2)S(C)(=O)=O)c1)S(C)(=O)=O,54*,0.5,17,-3,0.8
CCC(CC)C(=O)N=C1SC2CS(=O)(=O)CC2N1CCc1ccc(OC)cc1 (stereo not drawn),77*,0.2,80*,2,0.2
COc1ccc(OC)c(NC(=O)Cc2coc3ccc(C)cc23)c1,44,0.6,53*,2,0.5
O=C(Nc1ccccc1)NC1CCN(CCCN2C(=O)c3ccccc3C2=O)CC1,6,0.9,11,-2,0.9
Cc1noc(C)c1COC(=O)CCCc1c[nH]c2ccccc12,81*,0.2,93*,·,0.1
CCc1nnc(NC(=O)CSc2nnc(-c3ccccc3O)n2CC)s1,77*,0.2,76*,1,0.2
O=C(O)CC1(c2ccccc2)C(=O)c2ccccc2C1=O,-3,1,0,·,1
O=C(C1CCC(CNS(=O)(=O)c2cccc3nsnc23)CC1)N1CC=C(c2ccccc2)CC1 (stereo not drawn),71*,0.3,87*,-5,0.1
O=C(Cc1cccs1)NCc1ccc2c(c1)OCO2,38,0.6,92*,-1,0.1
COc1ccc2nc(Nc3nc(C)c(CCC(C)C)c(=O)[nH]3)nc(C)c2c1,58*,0.4,60*,0,0.4
CCOC(=O)c1ccccc1NC(=O)c1ccc(N(C)S(C)(=O)=O)cc1,28,0.7,33,-1,0.7
CCC(=O)Nc1cc2c(cc1C(=O)CC)OCCO2,32,0.7,33,-3,0.7
CCCCn1nnnc1SCC(=O)N(CC)CC,11,0.9,31,3,0.7
COc1cccc(C(=O)CSc2nnc(CNS(=O)(=O)c3ccc(C)cc3)n2C)c1,2,1,-2,-1,1
O=C(c1cc2ccccn2n1)N1CCCC1,1,1,-6,-6,1.1
Cc1cccc(OCCC(=O)NCC(c2ccccc2)N(C)C)c1 (stereo not drawn),1,1,17,1,0.8
COc1cccc(C(=O)N(Cc2ccco2)Cc2cc3cccc(C)c3[nH]c2=O)c1,40,0.6,16,10,0.8
COc1ccc2[nH]c(=O)c(-c3noc(-c4ccccc4)n3)cc2c1,13,0.9,3,3,1
Cc1nc2nc(CCc3ccccc3)nn2c(C)c1Cl,3,1,19,-2,0.8
Cc1ccnc2nc(C(=O)Nc3ccc(N4CCOCC4)cc3)nn12,7,0.9,54*,1,0.5
COC(CNC(=O)c1ccc2c(c1)nc(C)n2-c1cccc(F)c1)OC,-14,1.1,-17,-1,1.2
CC(C)CCNC(=O)CN(Cc1ccc2c(c1)OCO2)C(=O)Cn1nnc(-c2cccs2)n1,92*,0.1,48,-2,0.5
COc1ccc(NC(=O)/C(Cl)=C(/Cl)S(=O)(=O)Cc2ccc(C)cc2)cn1,53*,0.5,36,-3,0.6
CC(NC(=O)CSc1nc2ccccc2c(=O)n1CCCO)c1ccccc1 (stereo not drawn),90*,0.1,72*,-2,0.3
O=C(CSc1nc(O)c(Cc2ccccc2)c(=O)[nH]1)Nc1ccccc1,8,0.9,0,-2,1
SMILES,CYP2C9 inh,CYP2C9 act,CYP2C19 inh,EphB4 antag,CYP2C19 activ
O=C(NCC(c1cccs1)N1CCOCC1)c1cc2ccccc2o1 (stereo not drawn),74*,0.3,75*,-1,0.3
CCOc1ccc(-c2nnn(CC(=O)c3ccc4c(c3)OCCO4)n2)cc1OCC,27,0.7,25,-2,0.7
Cc1ccc(C)c(Cn2nnc3c(=O)[nH]c(C4CCN(C(=O)c5cccs5)CC4)nc32)c1,88*,0.1,51*,-1,0.5
O=C(NCc1cccs1)C1CCN(c2nccs2)CC1,56*,0.4,84*,2,0.2
COc1cccc(C(=O)NC(Cc2ccccc2)c2ccc3c(c2)OCCCO3)c1 (stereo not drawn),75*,0.2,46,-8,0.5
Cc1ccc(S(=O)(=O)NCCNC(=O)c2cc(OCC(F)(F)F)ccc2OCC(F)(F)F)cc1,4,1,45,-5,0.6
O=[N+]([O-])c1nn(-c2ccc3c(c2)OCCO3)n(O)c1=NCCCO,13,0.9,2,13,1
CCOC(=O)C(C)Oc1ccc2c(CC)cc(=O)oc2c1C (stereo not drawn),60*,0.4,35,4,0.6
COCCCn1c(SCC(=O)OC2CCCCC2)nnc1-c1cccs1,-73,1.7,85*,5,0.2
Cc1nn(C(C)C(=O)Nc2sc3c(c2C#N)CCCC3)c(C)c1[N+](=O)[O-] (stereo not drawn),61*,0.4,21,0,0.8
Cc1nc(COC(=O)c2c(C)nn(-c3ccccc3)c2C)cs1,69*,0.3,47,6,0.5
CCOc1ccc(C(=O)NCCCn2ccnc2)cc1,25,0.8,93*,5,0.1
CC1=C(c2ccc(C)cc2)S(=O)(=O)N(CC(=O)O)C1=O,82*,0.2,-7,·,1.1
CN(C)C(=O)N1CCC(C(=O)NCc2cccs2)CC1,-20,1.2,-12,·,1.1
CC(Oc1ccc(-c2ccccc2)cc1)C(=O)N1CCOCC1 (stereo not drawn),56*,0.4,55*,3,0.5
CCCCC(c1nnnn1C1CCCC1)N1CCN(C2CCCCC2)CC1 (stereo not drawn),27,0.7,12,2,0.9
O=C(NC1CCCCC1)C1CCC(CNS(=O)(=O)c2cccc3nsnc23)CC1 (stereo not drawn),-16,1.2,0,-4,1
COc1ccc(Nc2nc3ccccc3n3cnnc23)cc1,18,0.8,2,5,1
COCCNS(=O)(=O)c1ccc(SC)cc1,-16,1.2,35,-1,0.7
CN1C(=O)c2cccc(NC(=O)Cc3ccccc3)c2C1=O,58*,0.4,44,0,0.6
Cc1[nH]c2ccccc2c1C(=O)CN1CCN(C2CCCCC2)CC1,30,0.7,-1,-3,1
Cc1cc(OCC(=O)Nc2cc(-c3nn4c(C)nnc4s3)ccc2C)ccc1Cl,-15,1.2,-17,-2,1.2
COC(=O)c1sc(NC(=O)COc2cccc3ccccc23)nc1C,33,0.7,20,-4,0.8
CCOC(=O)C1=C(C)NC(=O)NC1c1ccc(OC)c(CN2CCOCC2)c1 (stereo not drawn),14,0.9,15,9,0.9
Nc1nc(-c2ccc3c(c2)NC(=O)CO3)cs1,3,1,2,-5,1
CCOC(=O)c1c(-c2cccc([N+](=O)[O-])c2)csc1NC(=O)C1CC1,76*,0.2,27,-3,0.7
CCn1c(SCC(=O)Nc2nc(-c3ccccc3)cs2)nnc1-c1ccccc1O,95*,0,89*,5,0.1
N#Cc1c(N)c(C(=O)c2ccccc2)n2c1CCC2,-15,1.1,51*,-1,0.5
